{
  "source": "PubChem BioAssay (NCI)",
  "note": "Compounds without any hit were thinned out: in the full panel of roughly 79,000, 15% have a hit. Unmarked numbers belong to inactive results. The source made the active and inactive calls. No stated cut-off is given here; in the data, active means growth inhibition above about 70%; inactive means the rest.",
  "data": [
    {"assay": "NCI Yeast Anticancer Drug Screen. Data for the rad50EPP+ strain (AID 151);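 further: 0% = growth of vehicle-treated control cultures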", "settings": "S. cerevisiae rad50 mutant strain, at 33.0 µM, stronger effect = higher value", "procedure,_shortened": "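Vehicle-normalised growth inhibition; rad50EPP+ yeast strain, altered in DNA damage repair, compound-treated.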", "values": [
      {"compound": "Cc1cccc2c(C(O)CBr)cc(-c3ccc(Cl)cc3)nc12", "note": "(stereo not given)", "growth inhibition": "40%"},
      {"compound": "CN(C)C[C@H]1CC[C@@H](CN(C)C)C1=O", "growth inhibition": "50%"},
      {"compound": "CC1=C(SCCO)C(=O)c2ccccc2C1=O", "growth inhibition": "75% (active)"},
      {"compound": "COC(=O)CCNc1c2ccccc2nc2cccc([N+](=O)[O-])c12", "growth inhibition": "93% (active)"},
      {"compound": "CC(/C=C/c1ccc2c(c1)OCO2)[N+](=O)[O-]", "note": "(stereo not given)", "growth inhibition": "99% (active)"},
      {"compound": "COC(=O)C1=C(C)NC(C)=C(C(=O)OCCCN2CCC(c3ccccc3)(c3ccccc3)CC2)C1c1cccc([N+](=O)[O-])c1", "note": "(stereo not given)", "growth inhibition": "92% (active)"},
      {"compound": "CCOC(=O)c1cnc2c(C(F)(F)F)cccc2c1N=[N+]=[N-]", "growth inhibition": "86% (active)"},
      {"compound": "O=[N+]([O-])c1cc2no[n+]([O-])c2cc1N1CCCCC1", "growth inhibition": "99% (active)"},
      {"compound": "COC(=O)c1ccc(NCC2=CC(=O)C=CC2=O)cc1O", "growth inhibition": "97% (active)"},
      {"compound": "CCCCCCCCNC(=O)C1=C(C)NC(C)=C(C(=O)NCCCCCCCC)C1", "growth inhibition": "11%"},
      {"compound": "S=C(Nc1ccc(Cl)c(Cl)c1)SCc1ccc2c(c1)OCO2", "growth inhibition": "99% (active)"},
      {"compound": "O=S(=O)(CCCl)c1ccccc1Cl", "growth inhibition": "79% (active)"},
      {"compound": "Nc1ccccc1CC(O)C(=O)O", "note": "(stereo not given)", "growth inhibition": "2%"},
      {"compound": "CN(C)c1ccc(Sc2ccc3nc(N)nc(N)c3c2)cc1", "growth inhibition": "30%"},
      {"compound": "CC(C)C1=CCC2C(=C1)CCC1C(C)(C(=O)O)CCCC21C", "note": "(stereo not given) (tested in a mixture with another compound)", "growth inhibition": "42%"},
      {"compound": "Cc1ccc(S(=O)(=O)Oc2cc(Cl)c(Cl)cc2Cl)cc1", "growth inhibition": "28%"},
      {"compound": "CSC(=S)Nc1cc(C)ccn1", "growth inhibition": "89% (active)"},
      {"compound": "CC(C)c1cc(C(C)C)c(O)c(C([O-])[O-])c1.CC(C)c1cc(C(C)C)c(O)c(C([O-])[O-])c1.CC(C)c1cc(C(C)C)c(O)c(C([OH2+])[OH2+])c1.CC(C)c1cc(C(C)C)c(O)c(C([OH2+])[OH2+])c1.[Cu+2].[Cu+2].[OH3+].[OH3+]", "growth inhibition": "11%"},
      {"compound": "Cc1cc(I)ccc1N", "growth inhibition": "20%"},
      {"compound": "CC(Br)C(=O)c1ccc2cc(Br)c3ccccc3c2c1", "note": "(stereo not given)", "growth inhibition": "35%"},
      {"compound": "O=C(Nc1ccccc1)OCCc1ccc(Cl)c(Cl)c1", "growth inhibition": "29%"},
      {"compound": "O=Cc1cccc2ccc3ccccc3c12", "growth inhibition": "77% (active)"},
      {"compound": "O=[N+]([O-])CC(SCc1ccccc1)c1ccc2c(c1)OCO2", "note": "(stereo not given)", "growth inhibition": "98% (active)"},
      {"compound": "CC1(Cl)CC(O)C2(CC1Br)C1(C)OC1C1OC1(Br)C2(C)C", "note": "(stereo not given)", "growth inhibition": "2%"},
      {"compound": "Cc1cc(O)cc(O)c1N=Nc1ccc([N+](=O)[O-])cc1", "growth inhibition": "22%"},
      {"compound": "CCCCCCCCCCCCCC[N+](C)(CC(=O)[O-])Cc1ccccc1", "note": "(stereo not given)", "growth inhibition": "99% (active)"},
      {"compound": "CC1=NN(c2cccc(Cl)c2)C(=O)C1", "growth inhibition": "-27%"},
      {"compound": "CC(=O)OCc1ccc(O)c(C=O)c1", "growth inhibition": "14%"},
      {"compound": "Cc1ccc2ccc3cccc4ccc1c2c34", "growth inhibition": "33%"},
      {"compound": "Cc1nc(-[n+]2nc(-c3ccncc3)nn2-c2ccccc2)sc1C", "growth inhibition": "44%"},
      {"compound": "C(CCSC1=NCCN1)CSC1=NCCN1", "note": "(tested in a mixture with another compound)", "growth inhibition": "73% (active)"},
      {"compound": "CCCCCCCCCCC(=O)Cl", "growth inhibition": "40%"},
      {"compound": "COC1C=COC2(C)Oc3c(C)c(O)c4c(c3C2=O)/C(=N/C2CCC(O)OC2C)C=C(NC(=O)/C(C)=C\\C(=O)C2CC2C(O)C(C)C(O)C(C)C(OC(C)=O)C1C)C4=O", "note": "(stereo not given)", "growth inhibition": "-7%"},
      {"compound": "S=c1[nH]nc(Nc2ccc(Cl)cc2)s1", "growth inhibition": "27%"},
      {"compound": "O=C1CSC(/C=C/c2ccccc2)N1c1ccc(-c2ccc(-n3c(-c4ccccc4)nc4ccccc4c3=O)cc2)cc1", "note": "(stereo not given)", "growth inhibition": "28%"},
      {"compound": "O=C1C=CC(=O)N1c1ccc2c(c1)Cc1cc(NC(=O)C(F)(F)F)ccc1-2", "growth inhibition": "91% (active)"},
      {"compound": "Brc1ccc(-c2cc3c(cc2C2SCCS2)OCO3)cc1", "growth inhibition": "29%"},
      {"compound": "Oc1ccc2ccccc2c1C(c1ccc(Cl)cc1)c1c(O)ccc2ccccc12", "growth inhibition": "-50%"},
      {"compound": "C[CH2][Sn]([CH2]C)([O]C(=O)C(OC(C)=O)c1ccccc1)[O]C(=O)C(OC(C)=O)c1ccccc1", "note": "(stereo not given)", "growth inhibition": "9%"},
      {"compound": "Cc1ccc2ccc(O)cc2c1", "growth inhibition": "-12%"}
    ]}
  ]
}
